Experimental data published in PMC7862700, “An all-to-all approach to the identification of sequence-specific readers for epigenetic DNA modifications on cytosine”.

Tests used:
Experiment in all cases: DAPPL (digital affinity profiling via proximity ligation, sequencing); 10 mM Tris-HCl pH 7.5, 50 mM NaCl, 1 mM DTT, 4% glycerol, room temperature, 30 min; GST-TFs on glutathione beads, 16-mer random dsDNA library, 0.1% formaldehyde crosslink after washing; high values mean tight binding
FLI1 = biological target: T1, FLI1 (Homo sapiens, UniProt Q01543 1-452); settings: protein: recombinant; tags: N-terminal GST; dsDNA, one strand shown
T1 sequence: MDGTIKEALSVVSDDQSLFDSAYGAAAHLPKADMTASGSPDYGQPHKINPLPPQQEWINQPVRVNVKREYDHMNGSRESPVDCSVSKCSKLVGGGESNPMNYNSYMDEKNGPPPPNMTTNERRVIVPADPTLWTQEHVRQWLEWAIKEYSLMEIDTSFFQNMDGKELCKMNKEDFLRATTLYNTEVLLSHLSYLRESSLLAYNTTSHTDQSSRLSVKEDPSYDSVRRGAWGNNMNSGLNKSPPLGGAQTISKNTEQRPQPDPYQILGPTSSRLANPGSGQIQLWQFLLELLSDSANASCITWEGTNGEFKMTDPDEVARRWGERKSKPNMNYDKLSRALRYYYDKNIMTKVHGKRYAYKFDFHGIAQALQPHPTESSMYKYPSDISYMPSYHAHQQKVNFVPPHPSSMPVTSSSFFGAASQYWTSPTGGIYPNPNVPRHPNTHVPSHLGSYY
How it was run: (§1)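 A tag-only sample was pooled with DNA-barcoded human transcription factors that had been expressed in yeast as GST fusions and captured on glutathione beads. The pools were incubated for 30 min at room temperature with 200 nmole of a random double-stranded 16-mer DNA library in Tris/NaCl/DTT/glycerol buffer, then washed, crosslinked with 0.1% formaldehyde, proximity-ligated (BsaI/T4 ligase, 1 h, 37 °C), PCR-amplified and sequenced on an Illumina NextSeq500. Binding signal is each hexamer's read frequency for a factor divided by its frequency for the tag-only sample.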

ELK1 = biological target: T2, ELK1 (Homo sapiens, UniProt P19419 1-428); settings: protein: recombinant; tags: N-terminal GST; dsDNA, one strand shown
T2 sequence: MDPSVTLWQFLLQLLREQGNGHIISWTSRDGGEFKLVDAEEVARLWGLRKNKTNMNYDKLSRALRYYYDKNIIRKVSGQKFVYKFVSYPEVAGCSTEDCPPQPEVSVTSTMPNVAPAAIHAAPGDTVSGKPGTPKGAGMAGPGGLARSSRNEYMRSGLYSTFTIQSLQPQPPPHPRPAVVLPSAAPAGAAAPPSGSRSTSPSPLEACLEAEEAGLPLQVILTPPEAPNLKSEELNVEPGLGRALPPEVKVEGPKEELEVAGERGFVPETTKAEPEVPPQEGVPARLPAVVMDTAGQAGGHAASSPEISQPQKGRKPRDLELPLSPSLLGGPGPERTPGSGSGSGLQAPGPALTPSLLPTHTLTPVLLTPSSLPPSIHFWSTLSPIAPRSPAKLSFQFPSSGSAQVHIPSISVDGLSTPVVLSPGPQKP
How it was run: as §1

GABPA = biological target: T3, GABPA (Homo sapiens, UniProt Q06546 1-454); settings: protein: recombinant; tags: N-terminal GST; dsDNA, one strand shown
T3 sequence: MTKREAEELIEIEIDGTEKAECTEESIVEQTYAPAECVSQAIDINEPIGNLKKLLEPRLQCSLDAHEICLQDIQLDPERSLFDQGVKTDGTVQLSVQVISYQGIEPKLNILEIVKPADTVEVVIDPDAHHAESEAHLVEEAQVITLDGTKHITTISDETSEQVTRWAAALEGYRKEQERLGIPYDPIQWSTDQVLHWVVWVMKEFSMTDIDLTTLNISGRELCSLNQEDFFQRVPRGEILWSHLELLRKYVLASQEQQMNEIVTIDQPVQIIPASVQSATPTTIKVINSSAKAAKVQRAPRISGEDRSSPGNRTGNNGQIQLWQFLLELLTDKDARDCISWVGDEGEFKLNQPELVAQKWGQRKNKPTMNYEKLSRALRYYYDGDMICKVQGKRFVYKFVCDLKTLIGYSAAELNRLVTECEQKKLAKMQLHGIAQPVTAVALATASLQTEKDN
How it was run: as §1

ERG = biological target: T4, ERG (Homo sapiens, UniProt P11308 1-479); settings: protein: recombinant; tags: N-terminal GST; dsDNA, one strand shown
T4 sequence: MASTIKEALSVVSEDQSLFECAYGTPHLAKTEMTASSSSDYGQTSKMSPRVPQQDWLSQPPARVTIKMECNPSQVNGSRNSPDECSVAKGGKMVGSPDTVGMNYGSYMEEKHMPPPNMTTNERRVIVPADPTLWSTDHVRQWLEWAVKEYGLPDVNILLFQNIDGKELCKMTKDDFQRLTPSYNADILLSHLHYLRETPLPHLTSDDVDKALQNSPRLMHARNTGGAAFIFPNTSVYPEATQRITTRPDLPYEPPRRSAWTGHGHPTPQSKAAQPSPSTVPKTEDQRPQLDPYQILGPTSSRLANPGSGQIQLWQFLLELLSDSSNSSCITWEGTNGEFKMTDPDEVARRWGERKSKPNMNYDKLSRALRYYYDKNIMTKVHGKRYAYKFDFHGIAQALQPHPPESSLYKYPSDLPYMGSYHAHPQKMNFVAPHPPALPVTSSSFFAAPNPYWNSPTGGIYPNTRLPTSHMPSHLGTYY
How it was run: as §1

ELF1 = ELF1 (Homo sapiens, UniProt P32519 1-619); settings: protein: recombinant; tags: N-terminal GST; dsDNA, one strand shown
How it was run: as §1

EHF = biological target: T5, EHF (Homo sapiens, UniProt Q9NZC4 1-300); settings: protein: recombinant; tags: N-terminal GST; dsDNA, one strand shown
T5 sequence: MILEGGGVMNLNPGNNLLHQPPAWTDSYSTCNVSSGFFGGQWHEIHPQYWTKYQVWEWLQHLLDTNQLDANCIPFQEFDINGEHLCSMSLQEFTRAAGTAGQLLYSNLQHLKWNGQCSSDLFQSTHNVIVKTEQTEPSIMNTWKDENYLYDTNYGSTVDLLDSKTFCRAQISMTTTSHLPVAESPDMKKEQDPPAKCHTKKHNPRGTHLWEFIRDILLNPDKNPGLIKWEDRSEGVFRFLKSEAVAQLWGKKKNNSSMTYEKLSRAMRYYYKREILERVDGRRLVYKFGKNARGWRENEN
How it was run: as §1

SPI1 = SPI1 (Homo sapiens, UniProt P17947 1-270); settings: protein: recombinant; tags: N-terminal GST; dsDNA, one strand shown
How it was run: as §1

SPIB = SPIB (Homo sapiens, UniProt Q01892 1-262); settings: protein: recombinant; tags: N-terminal GST; dsDNA, one strand shown
How it was run: as §1

ELK3 = biological target: T6, ELK3 (Homo sapiens, UniProt P41970 1-407); settings: protein: recombinant; tags: N-terminal GST; dsDNA, one strand shown
T6 sequence: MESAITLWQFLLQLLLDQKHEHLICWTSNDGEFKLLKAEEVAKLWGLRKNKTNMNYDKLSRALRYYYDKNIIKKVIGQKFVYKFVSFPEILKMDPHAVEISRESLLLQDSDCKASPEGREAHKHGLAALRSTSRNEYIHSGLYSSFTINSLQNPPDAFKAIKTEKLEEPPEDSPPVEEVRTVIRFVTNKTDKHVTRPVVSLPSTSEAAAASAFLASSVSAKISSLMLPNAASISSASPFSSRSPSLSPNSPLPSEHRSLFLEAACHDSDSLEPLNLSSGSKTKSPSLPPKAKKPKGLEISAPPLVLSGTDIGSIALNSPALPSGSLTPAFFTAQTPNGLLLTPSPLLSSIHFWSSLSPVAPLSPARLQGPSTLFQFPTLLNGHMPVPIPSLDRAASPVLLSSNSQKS
How it was run: as §1

FEV = biological target: T7, FEV (Homo sapiens, UniProt Q99581 1-238); settings: protein: recombinant; tags: N-terminal GST; dsDNA, one strand shown
T7 sequence: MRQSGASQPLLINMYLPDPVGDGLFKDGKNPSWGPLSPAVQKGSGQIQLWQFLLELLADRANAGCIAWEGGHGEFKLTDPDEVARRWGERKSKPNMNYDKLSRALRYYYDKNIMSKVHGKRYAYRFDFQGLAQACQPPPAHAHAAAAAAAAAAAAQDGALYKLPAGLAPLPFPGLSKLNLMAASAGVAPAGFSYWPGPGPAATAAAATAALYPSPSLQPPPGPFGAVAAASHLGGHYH
How it was run: as §1

ETV5 = ETV5 (Homo sapiens, UniProt P41161 1-510); settings: protein: recombinant; tags: N-terminal GST; dsDNA, one strand shown
How it was run: as §1

HSF1 = HSF1 (Homo sapiens, UniProt Q00613 1-529); settings: protein: recombinant; tags: N-terminal GST; chain copies: 3; dsDNA, one strand shown
How it was run: as §1

SPIC = biological target: T8, SPIC (Homo sapiens, UniProt Q8N5J4 1-248); settings: protein: recombinant; tags: N-terminal GST; dsDNA, one strand shown
T8 sequence: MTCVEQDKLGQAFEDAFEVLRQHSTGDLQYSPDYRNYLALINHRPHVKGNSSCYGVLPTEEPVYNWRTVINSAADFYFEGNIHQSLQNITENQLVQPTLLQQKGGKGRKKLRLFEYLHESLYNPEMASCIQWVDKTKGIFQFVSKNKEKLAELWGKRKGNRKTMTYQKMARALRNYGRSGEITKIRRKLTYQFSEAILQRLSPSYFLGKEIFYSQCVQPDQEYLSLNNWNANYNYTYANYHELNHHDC
How it was run: as §1

ELF4 = ELF4 (Homo sapiens, UniProt Q99607 1-663); settings: protein: recombinant; tags: N-terminal GST; dsDNA, one strand shown
How it was run: as §1

ELK4 = biological target: T9, ELK4 (Homo sapiens, UniProt P28324-2 1-405); settings: protein: recombinant; tags: N-terminal GST; dsDNA, one strand shown
T9 sequence: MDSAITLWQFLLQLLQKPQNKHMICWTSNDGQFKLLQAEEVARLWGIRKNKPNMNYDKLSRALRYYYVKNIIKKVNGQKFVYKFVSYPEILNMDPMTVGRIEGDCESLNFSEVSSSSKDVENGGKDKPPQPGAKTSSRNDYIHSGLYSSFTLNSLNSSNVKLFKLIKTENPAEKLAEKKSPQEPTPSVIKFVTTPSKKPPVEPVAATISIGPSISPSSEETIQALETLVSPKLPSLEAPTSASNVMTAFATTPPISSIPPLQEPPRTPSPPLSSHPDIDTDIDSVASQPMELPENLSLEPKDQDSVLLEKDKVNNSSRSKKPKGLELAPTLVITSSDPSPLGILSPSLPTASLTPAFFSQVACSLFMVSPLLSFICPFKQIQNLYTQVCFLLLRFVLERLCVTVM
How it was run: as §1

ETV2 = biological target: T10, ETV2 (Homo sapiens, UniProt O00321 1-342); settings: protein: recombinant; tags: N-terminal GST; dsDNA, one strand shown
T10 sequence: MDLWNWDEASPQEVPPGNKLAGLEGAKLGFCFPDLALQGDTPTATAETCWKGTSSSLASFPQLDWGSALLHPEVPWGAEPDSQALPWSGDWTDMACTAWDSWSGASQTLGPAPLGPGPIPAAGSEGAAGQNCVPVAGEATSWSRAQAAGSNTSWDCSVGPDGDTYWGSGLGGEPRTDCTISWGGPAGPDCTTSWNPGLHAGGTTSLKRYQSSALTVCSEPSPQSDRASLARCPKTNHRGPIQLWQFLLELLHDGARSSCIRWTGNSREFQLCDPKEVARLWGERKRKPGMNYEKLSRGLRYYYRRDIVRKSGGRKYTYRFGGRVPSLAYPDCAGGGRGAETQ
How it was run: as §1

ELF3 = biological target: T11, ELF3 (Homo sapiens, UniProt P78545 1-371); settings: protein: recombinant; tags: N-terminal GST; dsDNA, one strand shown
T11 sequence: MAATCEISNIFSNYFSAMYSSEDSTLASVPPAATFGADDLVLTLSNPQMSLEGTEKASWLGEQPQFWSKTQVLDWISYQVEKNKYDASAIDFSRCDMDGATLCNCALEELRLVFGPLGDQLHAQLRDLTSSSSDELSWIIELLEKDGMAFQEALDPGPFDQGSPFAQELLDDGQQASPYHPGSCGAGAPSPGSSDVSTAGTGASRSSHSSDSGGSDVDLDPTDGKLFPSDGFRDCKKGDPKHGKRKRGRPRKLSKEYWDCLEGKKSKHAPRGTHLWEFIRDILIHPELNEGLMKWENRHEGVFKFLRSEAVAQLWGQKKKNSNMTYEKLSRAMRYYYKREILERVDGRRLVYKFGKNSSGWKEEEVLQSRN
How it was run: as §1

CRX = CRX (Homo sapiens, UniProt O43186 1-299); settings: protein: recombinant; tags: N-terminal GST; dsDNA, one strand shown
How it was run: as §1

ETV1 = ETV1 (Homo sapiens, UniProt P50549 1-477); settings: protein: recombinant; tags: N-terminal GST; dsDNA, one strand shown
How it was run: as §1

ETV1, sequence (P50549 whole entry): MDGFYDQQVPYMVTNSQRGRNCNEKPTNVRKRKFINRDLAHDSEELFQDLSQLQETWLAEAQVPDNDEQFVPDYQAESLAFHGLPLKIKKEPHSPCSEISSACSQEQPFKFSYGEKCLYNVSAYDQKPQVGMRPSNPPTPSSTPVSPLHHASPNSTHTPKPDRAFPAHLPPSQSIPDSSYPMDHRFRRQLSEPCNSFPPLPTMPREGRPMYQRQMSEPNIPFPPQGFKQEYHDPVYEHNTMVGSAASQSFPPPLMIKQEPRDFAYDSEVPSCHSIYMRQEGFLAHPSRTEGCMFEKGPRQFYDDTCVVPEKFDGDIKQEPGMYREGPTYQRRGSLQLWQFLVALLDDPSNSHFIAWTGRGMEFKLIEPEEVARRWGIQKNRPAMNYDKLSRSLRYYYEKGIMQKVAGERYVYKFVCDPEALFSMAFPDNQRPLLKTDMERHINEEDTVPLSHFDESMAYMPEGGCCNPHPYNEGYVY
HSF1, sequence (Q00613 whole entry): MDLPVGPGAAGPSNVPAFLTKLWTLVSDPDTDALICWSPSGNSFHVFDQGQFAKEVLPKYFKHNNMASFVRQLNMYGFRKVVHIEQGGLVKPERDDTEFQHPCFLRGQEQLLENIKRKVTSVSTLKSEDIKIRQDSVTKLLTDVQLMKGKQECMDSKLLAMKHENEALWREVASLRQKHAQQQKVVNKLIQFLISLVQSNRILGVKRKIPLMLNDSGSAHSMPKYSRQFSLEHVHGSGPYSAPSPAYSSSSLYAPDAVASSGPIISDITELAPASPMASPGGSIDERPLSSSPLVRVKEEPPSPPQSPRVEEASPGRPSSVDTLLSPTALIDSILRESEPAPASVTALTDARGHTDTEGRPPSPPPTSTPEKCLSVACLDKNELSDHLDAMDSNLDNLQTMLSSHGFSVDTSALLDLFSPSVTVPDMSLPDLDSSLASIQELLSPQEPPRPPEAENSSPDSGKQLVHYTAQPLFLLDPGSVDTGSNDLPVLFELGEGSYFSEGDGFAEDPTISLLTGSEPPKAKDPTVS
ETV5, sequence (P41161 whole entry): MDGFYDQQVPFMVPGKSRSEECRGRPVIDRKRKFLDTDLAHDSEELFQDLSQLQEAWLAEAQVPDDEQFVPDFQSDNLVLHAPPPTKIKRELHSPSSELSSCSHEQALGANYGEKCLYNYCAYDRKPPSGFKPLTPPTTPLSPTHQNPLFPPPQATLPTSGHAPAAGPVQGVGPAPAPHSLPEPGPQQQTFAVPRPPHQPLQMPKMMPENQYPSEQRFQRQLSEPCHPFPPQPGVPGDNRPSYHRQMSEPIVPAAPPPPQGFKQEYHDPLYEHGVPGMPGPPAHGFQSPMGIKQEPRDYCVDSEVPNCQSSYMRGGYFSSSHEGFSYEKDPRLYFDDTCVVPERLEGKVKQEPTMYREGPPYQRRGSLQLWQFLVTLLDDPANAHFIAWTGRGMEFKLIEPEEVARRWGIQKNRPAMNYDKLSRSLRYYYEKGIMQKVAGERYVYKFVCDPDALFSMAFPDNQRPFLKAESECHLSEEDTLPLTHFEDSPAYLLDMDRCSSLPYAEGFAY
ELF4, sequence (Q99607 whole entry): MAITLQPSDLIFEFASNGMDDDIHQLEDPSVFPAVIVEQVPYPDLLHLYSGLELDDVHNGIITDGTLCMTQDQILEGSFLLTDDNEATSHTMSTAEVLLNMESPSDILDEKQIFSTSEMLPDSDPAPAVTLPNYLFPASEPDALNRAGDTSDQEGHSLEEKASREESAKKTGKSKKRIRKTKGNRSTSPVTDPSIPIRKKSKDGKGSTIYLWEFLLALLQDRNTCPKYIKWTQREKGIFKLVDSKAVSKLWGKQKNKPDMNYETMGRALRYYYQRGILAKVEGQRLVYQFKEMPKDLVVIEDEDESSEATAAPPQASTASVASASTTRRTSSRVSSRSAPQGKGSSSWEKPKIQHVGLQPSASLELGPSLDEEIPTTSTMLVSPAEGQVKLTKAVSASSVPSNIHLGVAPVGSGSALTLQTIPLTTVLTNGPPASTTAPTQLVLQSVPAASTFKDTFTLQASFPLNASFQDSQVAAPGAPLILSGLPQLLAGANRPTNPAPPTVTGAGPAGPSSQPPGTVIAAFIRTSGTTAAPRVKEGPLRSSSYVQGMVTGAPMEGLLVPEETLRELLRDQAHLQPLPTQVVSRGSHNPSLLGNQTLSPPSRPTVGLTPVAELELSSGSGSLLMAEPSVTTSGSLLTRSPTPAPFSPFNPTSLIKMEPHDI
ELF1, sequence (P32519 whole entry): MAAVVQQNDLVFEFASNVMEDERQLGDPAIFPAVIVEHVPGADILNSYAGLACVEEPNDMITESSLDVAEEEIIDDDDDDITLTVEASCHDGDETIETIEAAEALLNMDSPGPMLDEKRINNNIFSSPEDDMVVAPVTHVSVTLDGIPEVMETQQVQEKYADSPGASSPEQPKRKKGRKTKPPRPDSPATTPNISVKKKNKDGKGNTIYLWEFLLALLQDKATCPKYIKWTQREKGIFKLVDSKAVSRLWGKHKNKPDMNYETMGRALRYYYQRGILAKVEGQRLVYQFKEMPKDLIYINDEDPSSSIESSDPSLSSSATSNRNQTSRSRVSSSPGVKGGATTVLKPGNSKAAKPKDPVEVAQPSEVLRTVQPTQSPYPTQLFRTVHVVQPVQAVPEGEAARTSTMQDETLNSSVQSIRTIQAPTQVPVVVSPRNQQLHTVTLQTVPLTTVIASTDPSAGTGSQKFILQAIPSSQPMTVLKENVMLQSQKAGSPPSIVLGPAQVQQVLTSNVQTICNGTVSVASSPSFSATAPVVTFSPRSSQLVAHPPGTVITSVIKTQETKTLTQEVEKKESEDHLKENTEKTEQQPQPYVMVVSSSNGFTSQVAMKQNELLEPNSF
CRX, sequence (O43186 whole entry): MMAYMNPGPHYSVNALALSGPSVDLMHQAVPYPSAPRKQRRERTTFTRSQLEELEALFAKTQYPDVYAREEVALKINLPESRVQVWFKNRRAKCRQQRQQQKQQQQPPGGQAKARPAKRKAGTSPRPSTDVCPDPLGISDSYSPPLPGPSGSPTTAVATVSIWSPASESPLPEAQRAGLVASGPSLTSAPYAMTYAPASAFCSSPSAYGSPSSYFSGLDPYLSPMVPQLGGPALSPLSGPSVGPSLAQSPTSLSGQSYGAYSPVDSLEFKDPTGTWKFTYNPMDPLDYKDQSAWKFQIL
SPIB, sequence (Q01892 whole entry): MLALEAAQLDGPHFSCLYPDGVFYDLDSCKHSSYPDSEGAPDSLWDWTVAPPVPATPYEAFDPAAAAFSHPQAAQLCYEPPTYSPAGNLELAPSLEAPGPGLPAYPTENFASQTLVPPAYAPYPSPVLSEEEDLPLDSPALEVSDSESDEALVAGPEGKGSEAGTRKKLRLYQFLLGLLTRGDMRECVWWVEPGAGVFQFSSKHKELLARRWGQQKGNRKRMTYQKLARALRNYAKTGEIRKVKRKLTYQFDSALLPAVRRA

## ATTATC
FLI1
  binding signal: 1.35 fold enrichment (6-mer frequency, TF over GST control)
ELK1
  binding signal: 1.35 fold enrichment (6-mer frequency, TF over GST control)
GABPA
  binding signal: 1.34 fold enrichment (6-mer frequency, TF over GST control)
ERG
  binding signal: 1.32 fold enrichment (6-mer frequency, TF over GST control)
ELF1
  binding signal: 1.29 fold enrichment (6-mer frequency, TF over GST control)
EHF
  binding signal: 1.28 fold enrichment (6-mer frequency, TF over GST control)
SPI1
  binding signal: 1.35 fold enrichment (6-mer frequency, TF over GST control)
SPIB
  binding signal: 1.27 fold enrichment (6-mer frequency, TF over GST control)
ELK3
  binding signal: 1.32 fold enrichment (6-mer frequency, TF over GST control)
FEV
  binding signal: 1.29 fold enrichment (6-mer frequency, TF over GST control)
ETV5
  binding signal: 1.26 fold enrichment (6-mer frequency, TF over GST control)
HSF1
  binding signal: 2.51 fold enrichment (6-mer frequency, TF over GST control)
SPIC
  binding signal: 1.34 fold enrichment (6-mer frequency, TF over GST control)
ELF4
  binding signal: 1.32 fold enrichment (6-mer frequency, TF over GST control)
ELK4
  binding signal: 1.39 fold enrichment (6-mer frequency, TF over GST control)
ETV2
  binding signal: 1.38 fold enrichment (6-mer frequency, TF over GST control)
ELF3
  binding signal: 1.39 fold enrichment (6-mer frequency, TF over GST control)
CRX
  binding signal: 3.86 fold enrichment (6-mer frequency, TF over GST control)
ETV1
  binding signal: 1.31 fold enrichment (6-mer frequency, TF over GST control)
